# Reference: the OligoGym collection
# Biological target: LHFPL4
# Experiment: pooled miR-30 sensor sort-seq; sequence = guide strand
# Conditions: shRNA
row,Sequence,sensor-assay potency score (higher = more potent)
1,TCCGCATGTAGTGCTCGTGGTA,-1.39
2,ATCTTGTAGACCGTAGCCGTGT,-0.823
3,TTCCGCATGTAGTGCTCGTGGT,-0.829
4,TTGTAGACCGTAGCCGTGTTGC,-0.989

# Biological target: LHFPL5
# Experiment: as above
# Conditions: shRNA
row,Sequence,sensor-assay potency score (higher = more potent)
1,TTGCAGATGAAGAACAGGCTGA,0.379
2,TAGACTGTGGCCGTGTTGCAGA,-0.721
3,TTCTGGTTGAGTCAGTGTGGGC,-1.68
4,TACAGTAGGAGGTCTTGTCTCA,-0.0507
5,TAGTTGGTATGGTAGATCTTGG,-1.03
6,AACATAAGTAACACATTTCTGA,-0.109
7,TTGAACATAAGTAACACATTTC,-0.364
8,TTGTCTCAGGAGACTGTCCAGT,-0.336
9,TAGTGTTATAATAAAAGGCTTC,-0.225
10,TAACACATTTCTGAAGCTGGTA,0.181
11,TATAACAAATTACTTGAACATA,-1.51
12,TTGACGCTGTCGCCGATCCAGT,-1.35

# Biological target: LHX3
# Experiment: as above
# Conditions: shRNA
row,Sequence,sensor-assay potency score (higher = more potent)
1,TTGAAGTCTTGGAAAGAGCTGA,0.479
2,TTGGCAACAGACATCTGTGGGT,0.209
3,TTTCATGTCTAGAAATAGCAGC,0.283
4,TTGAGACACTTGCTGTGCCAGT,-0.489
5,ATGAGGTAGAACTCGTCGCCCG,-1.34
6,TTGAAAAAGTCGTCCTTGCAGT,-0.456
7,TGCACTTGAGACACTTGCTGTG,-0.126
8,TAGGTCAGAACTGGGTCCGTTC,-0.902
9,TTTGGCAACAGACATCTGTGGG,-0.246
10,TTGCAGTAAACGCTCTCCCCTC,-0.865
11,TTGTCCGACTTGGAGCCGCCGC,-1.19
12,TTTGACTTACACACAGGCCAGC,-0.684

# Biological target: LHX9
# Experiment: as above
# Conditions: shRNA
row,Sequence,sensor-assay potency score (higher = more potent)
1,TGCGTTTTGGAACCAAACCTGC,-1.08
2,TTCTGAATTTGGCTCGTGCGTT,-1.08
3,TTACATTCACAGCACTTCAGGC,-0.155
4,TTGAGGTCCTTGGCATCCGGGT,-1.42
5,TGTCACTACAGTGATAGTGGGA,0.281
6,TACAGTGATAGTGGGATTGGTC,-0.245
7,TTTCATGGTCCGGAGCTGGTGA,-0.253
8,TTCCTTCTGAATTTGGCTCGTG,0.209
9,TTTCTGGGCAAGCTGCTTGAGG,-0.927
10,TAGTTTGTGAGGGGCTTCCGGA,-1.17
11,TAAAGTGGTCGCAGTGCCGGGT,-0.418
12,TTAAAGTGGTCGCAGTGCCGGG,-1.18
